The panel holds about 83,000 compounds, 20% with a hit somewhere; the sample as a whole holds those more often.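 Cells were grown in 96-well plates and exposed to the test compound at a single concentration for 48 hours; results are reported as percent growth, with values below 10 considered active.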 The source made the active and inactive calls.
Key:
Assay in all cases: NCI-60 one-dose screen, 48 h (100 = growth as untreated, 0 = no growth, -100 = all killed)
Conditions in all cases: 10 µM unless noted
[1] = tested on: NCI-H23 lung
[2] = tested on: NCI-H226 lung
[3] = tested on: NCI-H322M lung
[4] = tested on: HOP-62 NSCLC
[5] = tested on: NCI-H460 lung
[6] = tested on: HOP-92 NSCLC
[7] = tested on: NCI-H522 lung
[8] = tested on: A549/ATCC NSCLC
[9] = tested on: 786-0 renal
[10] = tested on: COLO 205 colon

Measured: growth

COc1cc(NCCCN=C(N)NC(N)=NC(C)C)c2ncccc2c1
active: [7] -13.1% | [10] -1.53%
inactive: [1] 34.7% | [2] 92% | [3] 52% | [4] 96.2% | [5] 91.9% | [6] 36.9% | [8] 78.6% | [9] 98.8%

CCCCCCCCCCCCCCCCC(Br)C(=O)O (stereo not given)
inactive: [1] 110% | [2] 95.5% | [3] 115% | [4] 92.4% | [5] 108% | [6] 120% | [7] 80.4% | [8] 103% | [9] 111% | [10] 119%

C=C1C(=O)O[C@H]2[C@H]1CC/C(COC(=O)NCc1cc(OC)c(OC)c(OC)c1)=C\CC[C@@]1(C)O[C@@H]21
active: [7] -42.6%
inactive: [1] 86.8% | [2] 76.2% | [3] 99.5% | [4] 80.4% | [5] 94% | [6] 72.4% | [8] 88.1% | [9] 40.3% | [10] 17.6%

COc1cc(-c2nc(-c3nc4ccccc4[nH]3)cc3c2[nH]c2ccccc23)cc(OC)c1OC
active: [6] 9.1%
inactive: [1] 41.3% | [2] 72.6% | [3] 73.8% | [4] 45.1% | [5] 30% | [7] 57.2% | [8] 22.5% | [9] 82.6% | [10] 26.9%

CCN1C(=O)/C(=c2\sc3n(c2=O)C2C(NN=3)N(CC)C(=S)N2CC)c2ccccc21 (stereo not given)
inactive: [1] 101% | [2] 92.3% | [3] 103% | [4] 79.2% | [5] 107% | [6] 99.2% | [7] 91.9% | [8] 106% | [9] 99.5% | [10] 103%

Cc1nc2scc(-c3ccccc3)n2c(=O)c1CCO
inactive: [1] 99.6% | [2] 99.9% | [3] 103% | [4] 92.5% | [5] 100% | [6] 84.6% | [7] 99.1% | [8] 93.6% | [9] 106% | [10] 108%

COc1cc(CCn2nnc3c(NCCCCO)ncnc32)cc(OC)c1
inactive: [1] 94.5% | [2] 99.3% | [3] 99.3% | [4] 113% | [5] 105% | [6] 83.8% | [7] 111% | [8] 101% | [9] 105% | [10] 109%

CCN1C(=O)N(CC)C2C1NN=c1s/c(=C\c3ccccn3)c(=O)n12 (stereo not given)
active: [5] 8.89% | [10] -2.81%
inactive: [1] 34.5% | [2] 92.2% | [3] 45.8% | [4] 11.6% | [6] 37.3% | [7] 15.1% | [8] 32.5% | [9] 22.3%

O=C(Nc1ccc(F)cc1)c1cc([N+](=O)[O-])ccc1O
inactive: [1] 50.1% | [2] 88.3% | [3] 64.3% | [4] 65.2% | [5] 64.2% | [6] 15.7% | [7] 15.3% | [8] 68.1% | [9] 80.2% | [10] 81.5%

COc1ccc(C2SCC(=O)N2NC(=O)c2ccc(NC(=O)c3ccccn3)cc2)cc1OC (stereo not given)
inactive: [1] 102% | [2] 94.3% | [3] 95.2% | [4] 88.1% | [5] 113% | [6] 116% | [7] 81.8% | [8] 91.7% | [9] 97.2% | [10] 109%

COc1cc2c(cc1OCCCCn1c(-c3cc(=O)c4ccccc4o3)nc3ccccc31)N=C[C@@H]1CCCN1C2=O
inactive: [1] 101% | [2] 101% | [3] 108% | [4] 105% | [5] 112% | [6] 66.5% | [7] 66.7% | [8] 90.5% | [9] 108% | [10] 104%

Clc1ccc(-c2nc(-c3ccco3)cn3ccnc23)cc1
active: [8] -1.62% | [9] -41.1%
inactive: [1] 61% | [2] 46.3% | [3] 11.4% | [4] 31.4% | [5] 14.5% | [6] 34.7% | [7] 61.5% | [10] 75%

N=C(N)c1ccc(-c2ccc(-c3ccc(Cl)cc3)o2)nc1
active: [1] -81.9% | [2] -68.2% | [3] -94.5% | [4] -85.5% | [5] -91.6% | [6] -87.7% | [7] -78.9% | [8] -82.8% | [9] -85.1% | [10] -87.5%

O=C1OC(c2ccccc2)=N/C1=C\c1ccc([N+](=O)[O-])cc1
inactive: [1] 100% | [2] 93.6% | [3] 96.2% | [4] 90.1% | [5] 94.6% | [6] 87.1% | [7] 94.9% | [8] 120% | [9] 98.6% | [10] 109%

CCn1c(=O)c2c(=O)c3c4c(oc3oc2c2ccccc21)C(=O)c1ccccc1C4=O
inactive: [1] 66.8% | [2] 99.4% | [3] 97.7% | [4] 80.3% | [5] 83.7% | [6] 50.8% | [7] 65.5% | [8] 82.4% | [9] 105% | [10] 110%

CC(=O)Nc1nc(C(=O)N2N=C(C)/C(=C/c3ccccc3)C2=O)cs1
inactive: [1] 108% | [2] 107% | [3] 102% | [4] 99.8% | [5] 106% | [6] 108% | [7] 85.4% | [8] 101% | [9] 105% | [10] 103%

COc1cc(NCCN=C(N)NC(N)=NC(C)C)c2ncccc2c1
active: [7] -3.01%
inactive: [1] 44.7% | [2] 94.7% | [3] 47.4% | [4] 94.8% | [5] 82.1% | [6] 33.2% | [8] 91.4% | [9] 105% | [10] 20.4%

Nc1cc2c(cc1N)-c1cc(N)c(N)cc1C2
inactive: [1] 95% | [2] 98% | [3] 102% | [4] 95.5% | [5] 105% | [6] 86.7% | [7] 88.3% | [8] 97.9% | [9] 100% | [10] 116%

COc1ccc(-c2nc(-c3ccccc3)c(-c3ccccc3)n2C2CC2)cc1OC1CCCCC1
inactive: [1] 72.6% | [2] 94% | [3] 80.4% | [4] 85% | [5] 30.9% | [6] 90.2% | [7] 64.2% | [8] 53.3% | [9] 74% | [10] 79.9%

Nc1nc(Cl)c2c(ncn2Cc2ccc(CCl)cc2)n1
inactive: [1] 94% | [2] 94.5% | [3] 94.9% | [4] 120% | [5] 93.8% | [6] 54.9% | [7] 76.1% | [8] 83.4% | [9] 103% | [10] 106%

CCOC(=O)[C@H](CSSc1ncnc2cc[nH]c12)NC(=O)[C@@H](C)c1ccc2cc(OC)ccc2c1
active: [10] 3.67%
inactive: [1] 19.9% | [2] 39.9% | [3] 10.7% | [4] 23.2% | [5] 32.7% | [6] 46% | [7] 11.3% | [8] 59.9% | [9] 25.5%

COc1ccc(NC(=O)c2cc3ccccc3nc2Nc2cc(OC)c(OC)c(OC)c2)cc1
inactive: [1] 59.6% | [2] 54.5% | [3] 90.2% | [4] 84.1% | [5] 50.3% | [6] 54.7% | [7] 57.2% | [8] 50.4% | [9] 58% | [10] 76.7%

COc1cc(/C=C/C(=O)c2ccc(NC(=O)CN3CCN(c4cc5c(cc4F)c(=O)c(C(=O)O)cn5C4CC4)CC3)cc2)cc(OC)c1OC
active: [1] -35.6% | [2] -9.81% | [3] -7.05% | [4] 4.38% | [5] -20% | [6] -1.75% | [7] -71.5% | [8] -19.2% | [9] -67.8% | [10] -12.8%

CN(C)C1CCC(NC2=CC(=O)C=CC2=O)CC1 (stereo not given)
inactive: [1] 110% | [2] 116% | [3] 102% | [4] 116% | [5] 109% | [6] 118% | [7] 90.2% | [8] 106% | [9] 121% | [10] 128%

Nc1c(C(=O)Nc2cccc(C(F)(F)F)c2)sc2nc3c(cc12)CCCCC3
active: [1] 3.46% | [3] -5.26% | [4] 3.07% | [8] -18.4% | [9] -62.8%
inactive: [2] 11.3% | [5] 10.3% | [6] 17.5% | [7] 20% | [10] 65.1%

CCn1cc(C(=O)O)c(=O)c2cc(F)c(N3CCN(S(=O)(=O)c4ccc(Cl)cc4Cl)CC3)cc21
inactive: [2] 13.1% | [4] 19.5% | [5] 10.9% | [9] 18.7%
active: [1] -3.58% | [3] -5.57% | [6] -9.06% | [7] -75.8% | [8] 2.05% | [10] -59.8%

COc1cc(/C=C\c2cc(OC)c(OC)c(OC)c2)cc(N/C=C\C(=O)c2c[nH]c3ccccc23)c1OC
active: [7] -76.9% | [9] -5.56% | [10] -77.2%
inactive: [1] 60.5% | [2] 65.5% | [3] 80.4% | [4] 83% | [5] 82.6% | [6] 48.4% | [8] 84.3%

O=S(=O)(NCCNc1cc(-c2cn(-c3ccccc3)nc2-c2ccccc2)ccn1)c1ccc(F)cc1
inactive: [1] 81.6% | [2] 77.7% | [3] 96.2% | [4] 98.8% | [5] 91.7% | [6] 40.7% | [7] 82.9% | [8] 77.6% | [9] 81.5% | [10] 98.8%

Source: PubChem BioAssay (NCI)
